Assay results published in PubChem BioAssay.
Activity calls are given as the source filed them. Unless noted, no rule for the calls is given here.

Tests used:
[1] = A549 cell viability effects, profiling panel, calcein-AM fluorescence, 48 h, basal (AID 1162); settings: higher = more signal; also: test concentration not given here
[2] = adipocyte viability effects, profiling panel, cell-based, 3T3-L1 adipocytes, calcein-AM fluorescence, 48 h, basal (AID 1163); settings: 3T3-L1 adipocytes viability, higher = more signal; also: test concentration not given here
[3] = HepG2 cell viability effects, profiling panel, calcein-AM fluorescence, 48 h, basal (AID 1164); settings: higher = more signal; also: test concentration not given here
[4] = MM1S cell viability effects, profiling panel, calcein-AM fluorescence, 48 h, basal (AID 1165); settings: higher = more signal;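 also: viability of MM1S multiple myeloma cells under basal unstimulated conditions; test concentration not given here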
[5] = basal RPMI8226 viability, no added stimulus, profiling panel, cell-based, calcein-AM fluorescence, 48 h, PK04 Diversity Set (AID 1166); settings: RPMI8226 myeloma viability, higher = more signal;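 also: cells grown under basal conditions without added stimulus; test concentration not given here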
[6] = basal HepG2 mitochondrial membrane potential changes, profiling panel, cell-based, JC-1 fluorescence, 24 h, 100 nL compound (AID 1167); settings: higher = more signal; also: test concentration not given here
[7] = basal 3T3-L1 adipocyte mitochondrial potential changes, profiling panel, cell-based, JC-1 fluorescence, 3T3-L1 adipocytes, 24 h, 100 nL compound (AID 1168); settings: JC-1 mitochondrial fluorescence, higher = more signal, called active from +8 up or from −8 down; also: test concentration not given here
[8] = basal RPMI8226 mitochondrial membrane potential changes, profiling panel, cell-based, JC-1 fluorescence, 24 h, 100 nL compound (AID 1169); settings: RPMI8226 myeloma, JC-1 mitochondrial potential fluorescence, higher = more signal; also: test concentration not given here
[9] = basal MM1S mitochondrial membrane potential changes, profiling panel, cell-based, JC-1 fluorescence, 24 h, 100 nL compound (AID 1170); settings: higher = more signal; also: test concentration not given here
[10] = A549 lung cancer cell viability effects, profiling panel, resazurin fluorescence, 24 h, PK04 Diversity Set (AID 1171); settings: higher = more signal, called active from +8 up or from −8 down; also: test concentration not given here
[11] = HepG2 liver cancer cell viability effects, profiling panel, resazurin fluorescence, 24 h, PK04 Diversity Set (AID 1172); settings: higher = more signal; also: test concentration not given here
[12] = basal S. cerevisiae growth modulation, no modifier, primary screen, OD600, strain BY4716, 24 h, basal condition (AID 1173); settings: OD600, 24 h, higher = more signal, called active from +8 up or from −8 down
[13] = MM1S myeloma cell viability, profiling panel, resazurin fluorescence, basal, 24 h, PK04 Diversity Set (AID 1174); settings: higher = more signal, called active from +8 up or from −8 down;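 also: MM1S multiple myeloma cell line; test concentration not given here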
[14] = biological target: Dihydroorotate dehydrogenase (quinone), mitochondrial (Plasmodium falciparum (isolate 3D7)) (UniProt Q08210); experiment: PfDHODH enzyme inhibitors, primary screen, biochemical, C-terminal His tag, absorbance 600 nm (AID 1175); settings: DCIP absorbance 600 nm, higher = more signal, called active from +8 up or from −8 down;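 also: recombinant parasite enzyme with a five histidine tag at its C terminus; test concentration not given here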
Dihydroorotate dehydrogenase (quinone), mitochondrial (Plasmodium falciparum (isolate 3D7)), sequence (Q08210 whole entry, looked up): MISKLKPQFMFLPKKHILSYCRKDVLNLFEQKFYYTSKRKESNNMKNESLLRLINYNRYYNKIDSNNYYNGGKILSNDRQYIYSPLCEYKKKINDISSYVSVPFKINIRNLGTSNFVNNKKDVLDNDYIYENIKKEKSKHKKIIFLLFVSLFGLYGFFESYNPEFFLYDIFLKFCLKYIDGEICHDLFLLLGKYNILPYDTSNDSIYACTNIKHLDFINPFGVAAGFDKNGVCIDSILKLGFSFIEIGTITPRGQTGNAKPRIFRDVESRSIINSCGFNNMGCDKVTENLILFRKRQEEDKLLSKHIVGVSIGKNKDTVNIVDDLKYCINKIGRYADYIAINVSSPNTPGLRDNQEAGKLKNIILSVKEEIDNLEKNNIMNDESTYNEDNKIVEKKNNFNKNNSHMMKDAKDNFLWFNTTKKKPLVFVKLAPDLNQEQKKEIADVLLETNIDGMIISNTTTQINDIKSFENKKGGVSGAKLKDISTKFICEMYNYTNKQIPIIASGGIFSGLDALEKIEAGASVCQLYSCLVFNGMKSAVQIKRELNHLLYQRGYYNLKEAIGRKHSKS

[15] = P. aeruginosa biofilm formation inhibitors, primary screen, strain PAO1, LB-PBS medium, absorbance 600 nm (AID 1176); also: test concentration not given here; settings: P. aeruginosa PAO1 growth/biofilm, A600, 12 h; higher = more signal
[16] = S. cerevisiae RM11-1a growth modifiers, primary screen, strain RM11-1a, OD600, basal, 24 h (AID 1177); settings: OD600, 24 h, higher = more signal, called active from +8 up or from −8 down;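 also: cultures grown under basal conditions with no added stressor; test concentration not given here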
[17] = E. coli acrAB mutant growth effects, primary screen, E. coli filamentation inducers, strain DRC39, OD650, 24 h (AID 1178); settings: higher = more signal, called active from +8 up or from −8 down;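 also: growth measured as culture turbidity by optical density at 650 nm; test concentration not given here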
[18] = E. coli acrAB mutant growth effects, primary screen, E. coli filamentation inducers, strain DRC39, OD650, 48 h (AID 1179);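 also: screen aims at cell division blockers that make cells filament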; settings: E. coli DRC39 delta-acrAB growth, higher = more signal, called active from +8 up or from −8 down
[19] = RPMI8226 myeloma cell viability, profiling panel, resazurin fluorescence, basal, 24 h, PK04 Diversity Set (AID 1180); settings: higher = more signal;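 also: RPMI8826 multiple myeloma cell line at 5000 cells per well; test concentration not given here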
[20] = biological target: E3 ubiquitin-protein ligase XIAP (Homo sapiens) (UniProt P98170); experiment: XIAP binders, primary screen, biophysical, small-molecule microarray, fluorescence 635 nm (AID 1181); settings: small-molecule microarray binding, higher = more signal;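 also: score merges 667 nm emission and signal to noise over triplicate slides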
E3 ubiquitin-protein ligase XIAP (Homo sapiens), sequence (P98170 whole entry, looked up): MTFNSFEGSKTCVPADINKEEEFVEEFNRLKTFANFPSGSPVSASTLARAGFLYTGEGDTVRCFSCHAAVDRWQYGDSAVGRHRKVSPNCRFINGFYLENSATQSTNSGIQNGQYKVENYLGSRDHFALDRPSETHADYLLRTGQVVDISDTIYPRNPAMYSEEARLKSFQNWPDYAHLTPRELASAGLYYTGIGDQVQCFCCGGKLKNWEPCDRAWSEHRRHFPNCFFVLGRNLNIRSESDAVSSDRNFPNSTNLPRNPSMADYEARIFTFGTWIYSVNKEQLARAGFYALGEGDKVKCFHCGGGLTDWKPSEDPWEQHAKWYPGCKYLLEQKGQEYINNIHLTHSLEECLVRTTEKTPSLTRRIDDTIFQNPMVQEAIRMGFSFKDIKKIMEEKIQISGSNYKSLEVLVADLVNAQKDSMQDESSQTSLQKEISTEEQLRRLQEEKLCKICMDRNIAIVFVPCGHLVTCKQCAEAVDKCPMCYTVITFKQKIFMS

Compound | z-score [1] | z-score [2] | z-score [3] | z-score [4] | z-score [5] | z-score [6] | z-score [7] | z-score [8] | z-score [9] | z-score [10] | z-score [11] | z-score [12] | z-score [13] | composite z-score [14] | z-score [15] | z-score [16] | z-score [17] | z-score [18] | z-score [19] | composite z-score [20]
C=C(C)c1cc2c(c(CCCCCC)n1)[Si](C(C)C)(C(C)C)OC2 | -0.926 | -0.197 | -0.567 | 0.134 | 0.414 | -0.592 | -0.617 (inactive) | 0.56 | -0.369 | 0.867 (inactive) | -0.0592 | 1.37 (inactive) | 0.272 (inactive) | 4.59 (inactive) | -0.735 (inactive) | 1.06 (inactive) | 0.251 (inactive) | 0.246 (inactive) | 0.16 | 0.0623
CN(C)C(=O)[C@@]1(CCS(=O)(=O)c2ccccc2)N=C(c2ccc(OCCCO)cc2)O[C@H]1c1ccccc1 | 0.0979 | 0.171 | 0.568 | -0.215 | -2.01 | -0.104 | -0.268 (inactive) | 0.331 | 0.0134 | -0.124 (inactive) | 0.29 | 0.26 (inactive) | -0.236 (inactive) | -0.431 (inactive) | -0.372 (inactive) | -0.0905 (inactive) | -1.47 (inactive) | -0.732 (inactive) | -0.22 | -0.0866
COCCCNC(=O)[C@@]1(Cc2ccccc2N=[N+]=[N-])N=C(c2ccc(OCCCO)cc2)O[C@H]1c1ccccc1 | -1.07 | 0.538 | -0.412 | -1.41 | -2.78 | 1.02 | 1.27 (inactive) | -1.03 | -0.34 | 0.308 (inactive) | -0.0132 | -0.632 (inactive) | -0.681 (inactive) | 0.328 (inactive) | 0.441 (inactive) | -0.115 (inactive) | 0.987 (inactive) | -0.325 (inactive) | -0.647 | 0.234
COCCOC(=O)N1C(=O)[C@@]2(c3cc(C#CCCO)ccc31)[C@H](c1ccccc1OCCO)N1[C@H](c3ccccc3)[C@H](c3ccccc3)OC(=O)[C@H]1[C@@H]2C(=O)Nc1nc2ccccc2s1 | 0.148 | -0.676 | 0.169 | -1.11 | -0.813 | -3.28 | -0.192 (inactive) | -0.417 | -0.998 | 0.854 (inactive) | 1.03 | 1.13 (inactive) | -0.125 (inactive) | -0.26 (inactive) | 2.51 (inactive) | 1.79 (inactive) | -0.233 (inactive) | -0.324 (inactive) | -0.411 | -0.115
O=C(N1CCCCC1)[C@@]1(CCS(=O)(=O)c2ccccc2)COC(c2ccc(OCCCO)cc2)=N1 | 0.606 | -0.609 | 0.299 | -1.03 | 0.0963 | 0.147 | -0.328 (inactive) | -1.13 | -1.16 | 0.327 (inactive) | -0.27 | -0.22 (inactive) | -1.52 (inactive) | -0.0606 (inactive) | 0.258 (inactive) | -0.008 (inactive) | 0.196 (inactive) | 0.21 (inactive) | -0.675 | 0.0942
CN(C)CCCNC(=O)[C@@]1(c2ccc([N+](=O)[O-])cc2)CC(=O)N(CC23CC4CC(CC(C4)C2)C3)[C@@H]1c1ccc(CO)cc1I | -4.27 | -0.0899 | -5.25 | -3.97 | -4.15 | -2.77 | 1.94 (inactive) | -0.913 | -2.37 | -7.13 (inactive) | -6.51 | -16.9 (active) | -9.05 (active) | -0.173 (inactive) | 0.277 (inactive) | -20.9 (active) | -1.46 (inactive) | -2.96 (inactive) | -6.63 | -0.0541
C=C(C(=O)CC[C@@H](OC(C)=O)c1ccc(CO)o1)C(C)C | -0.306 | -0.317 | -0.261 | -1.39 | -0.812 | -1.5 | 0.241 (inactive) | 0.544 | -0.591 | 0.246 (inactive) | -0.192 | -0.788 (inactive) | 0.0874 (inactive) | -1.75 (inactive) | 2.05 (inactive) | -0.396 (inactive) | -0.351 (inactive) | -0.374 (inactive) | 0.0268 | 0.68
COC(=O)[C@@]1(Cc2ccc(F)cc2)[C@H]2c3cc(C(=O)N4CCCC4)n(CCc4ccc(O)c(O)c4)c3C[C@H]2CN1C(=O)c1ccccc1 | 0.863 | -0.0428 | 0.609 | -3.48 | -4.2 | 0.54 | -0.461 (inactive) | -0.788 | -1.59 | 0.0195 (inactive) | -1.48 | 1.78 (inactive) | -1.07 (inactive) | -0.0926 (inactive) | 1.78 (inactive) | 1.78 (inactive) | -0.265 (inactive) | -0.177 (inactive) | -0.795 | 0.32
NC(=O)NCC#Cc1ccc2c(c1)[C@]1(C(=O)N2)[C@H](C(=O)NC[C@H](O)c2ccccc2)[C@H]2C(=O)O[C@H](c3ccccc3)[C@H](c3ccccc3)N2[C@@H]1c1ccc(OCCO)cc1 | -0.313 | 0.468 | 0.0249 | -0.254 | 1.25 | -2.05 | -0.183 (inactive) | -1.1 | -0.642 | 0.818 (inactive) | 0.815 | 1.5 (inactive) | 0.449 (inactive) | -1.11 (inactive) | 1.72 (inactive) | 2.91 (inactive) | 0.615 (inactive) | 0.541 (inactive) | 1.3 | 0.11
